Some compounds were tested as several samples or in several runs, with calls that do not always agree. The source made the active and inactive calls. Rule for the calls: active = hit-call score of the fitted dose curve at least 0.9, where 1 is the maximum; inactive = score below 0.9.
Legend:
[1] = ATG_Ets_CIS: Attagene CIS-FACTORIAL HepG2 Assay for human Erythroblast Transformation Specific (ETS) (AID 2282941); conditions: HepG2 ETS cis-reporter transcription, actives raise or lower the signal
Method in brief: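 Cis-regulated reporter mRNA induction in HepG2 (transient transfection), 24 h exposure, RT-PCR plus capillary electrophoresis detection; DMSO serves as negative control and baseline.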

[2] = target: Hepatocyte nuclear factor 3-beta (Homo sapiens) (UniProt Q9Y261); assay: ATG_FoxA2_CIS: Attagene CIS-FACTORIAL HepG2 Assay for human Forkhead box A2 (FOXA2) (AID 2282942); conditions: HepG2 cis-reporter transcription factor activity, 24 h; actives raise or lower the signal
Method in brief: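 Transient MRTU transfection of HepG2 liver cells; 24 h treatment; total RNA → oligo(dT) RT → PCR → FAM primer extension → HpaI cut → CE. Bidirectional fit vs DMSO.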

[3] = ATG_GATA_CIS: Attagene CIS-FACTORIAL HepG2 Assay for human GATA Binding Protein (AID 2282944); conditions: HepG2 GATA cis-element reporter, Attagene multiplex mRNA; actives raise or lower the signal
Method in brief: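 Endogenous transcription factor activity was captured through cis-promoter-driven reporters in transfected HepG2 cells. After 24 h exposure, reporter transcripts were quantified by RT-PCR with fluorescent capillary electrophoresis, and responses fitted both directions against DMSO.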

[4] = ATG_GLI_CIS: Attagene CIS-FACTORIAL HepG2 Assay for human Zinc Finger Protein GLI1 (AID 2282945); conditions: HepG2, Attagene cis-factorial reporter mRNA, GLI element; actives raise or lower the signal
Method in brief: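 HepG2 cells transiently transfected with cis-promoter multiplexed reporter units report endogenous transcription factor activity. After 24 h chemical exposure, reporter mRNA was quantified by RT-PCR, 6-FAM labelling, HpaI digestion and capillary electrophoresis, with bidirectional fitting against DMSO.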

[5] = target: Bile acid receptor (Homo sapiens) (UniProt Q96RI1); assay: ATG_IR1_CIS: Attagene CIS-FACTORIAL HepG2 Assay for human Nuclear Receptor Subfamily 1 Group H Member 4 (NR1H4), IR1 submotif (AID 2282946); conditions: IR1 reporter transcription, actives raise or lower the signal
Method in brief: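 Readout: reporter transcript levels by RT-PCR with fluorescent capillary electrophoresis, from HepG2 cells transiently transfected with multiplexed cis-regulated reporters and dosed 24 h. Gain- or loss-of-signal fitted versus DMSO negative control.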

[6] = ATG_ISRE_CIS: Attagene CIS-FACTORIAL HepG2 Assay for human Interferon Regulatory Factor 1 (IRF1) binding to an Interferon-Stimulated Response Element (ISRE) (AID 2282948); conditions: HepG2 ISRE cis-reporter (Attagene), mRNA transcription readout; actives raise or lower the signal
Method in brief: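 Multiplexed mRNA reporter readout in human liver HepG2 cells: cis-element-driven reporters transfected, compound added for 24 h, transcripts amplified, fluorescently labelled and sized by capillary electrophoresis; curve fitting bidirectional against DMSO.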

[7] = ATG_M_32_CIS: Attagene CIS-FACTORIAL HepG2 Assay for M32 Transcription Factor (Internal Marker) (AID 2282949); conditions: HepG2 Attagene cis-factorial M32 reporter, mRNA; actives raise or lower the signal;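 note: background control marker of the multiplexed CIS panel rather than a real target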
Method in brief: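 HepG2 human liver cells transiently transfected with cis-promoter-driven multiple reporter transcription units, dosed 24 h. Reporter mRNA quantified by RT-PCR, FAM-labelled primer extension, HpaI digest and capillary electrophoresis; bidirectional fit versus DMSO baseline.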

[8] = ATG_M_06_CIS: Attagene CIS-FACTORIAL HepG2 Assay for M06 Transcription Factor (Internal Marker) (AID 2282950); conditions: HepG2 Attagene CIS-FACTORIAL M06 internal marker reporter; actives raise or lower the signal
Method in brief: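 Steps: transfect HepG2 with multiplexed cis-element reporter constructs; dose chemical 24 h; extract RNA with DNase treatment; reverse-transcribe, PCR-amplify, 6-FAM label, HpaI digest; separate fragments by capillary electrophoresis. Activity fitted both directions versus DMSO.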

[9] = target: Hypoxia-inducible factor 1-alpha (Homo sapiens) (UniProt Q16665); assay: ATG_HIF1a_CIS: Attagene CIS-FACTORIAL HepG2 Assay for human Hypoxia Inducible Factor 1 (HIF1A) (AID 2282951); conditions: HepG2 Attagene cis-factorial HIF1a reporter transcription; actives raise or lower the signal
Method in brief: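 Transient MRTU transfection of human HepG2 liver cells, 24 h compound treatment, then total RNA isolation, oligo(dT) reverse transcription, PCR amplification, fluorescent labelling and capillary electrophoresis of reporter fragments. Gain or loss relative to DMSO.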

[10] = target: Hepatocyte nuclear factor 6 (Homo sapiens) (UniProt Q9UBC0); assay: ATG_HNF6_CIS: Attagene CIS-FACTORIAL HepG2 Assay for human Hepatocyte Nuclear Factor 6 (HNF6) (AID 2282952); conditions: HepG2 Attagene cis-factorial HNF6 reporter transcription; actives raise or lower the signal
Method in brief: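 Activity values derive from bidirectional fitting against DMSO of reporter mRNA levels, measured by capillary electrophoresis of labelled RT-PCR products from HepG2 cells exposed 24 h.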

[11] = target: Heat shock factor protein 1 (Homo sapiens) (UniProt Q00613); assay: ATG_HSE_CIS: Attagene CIS-FACTORIAL HepG2 Assay for human Heat Shock Transcription Factor 1 (HSE) (AID 2282953); conditions: HepG2 HSE cis-reporter, Attagene RNA transcription; actives raise or lower the signal
Method in brief: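 Cells were transfected with cis-element-driven reporter constructs, dosed for 24 h, then total RNA was reverse-transcribed and reporter cDNA amplified, FAM-labelled and digested with HpaI. Fragments were resolved by capillary electrophoresis; gain or loss was fitted against DMSO.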

[12] = ATG_MRE_CIS: Attagene CIS-FACTORIAL HepG2 Assay for human Metal Responsive Element (MRE) (AID 2282954); conditions: HepG2 MRE cis-reporter transcription, Attagene multiplex; actives raise or lower the signal
Method in brief: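 Cells were transfected with cis-promoter reporter transcription units, then dosed for 24 h. RNA was reverse-transcribed, amplified, fluorescently labelled and resolved by capillary electrophoresis, and activity was fitted in both directions relative to DMSO.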

[13] = ATG_PBREM_CIS: Attagene CIS-FACTORIAL HepG2 Assay for human Phenobarbital-responsive Enhancer Module (PBREM) (AID 2282955); conditions: HepG2 PBREM cis-reporter, Attagene multiplexed transcription; actives raise or lower the signal
Method in brief: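 Endogenous transcription factors in human liver HepG2 cells drive a PBREM cis-element reporter, whose transcript level after 24 h treatment is quantified by RT-PCR with capillary electrophoresis; activity fitted in both directions against DMSO.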

[14] = target: Paired box protein Pax-6 (Homo sapiens) (UniProt P26367); assay: ATG_Pax6_CIS: Attagene CIS-FACTORIAL HepG2 Assay for human Paired Box 6 (PAX6) (AID 2282956); conditions: HepG2 CIS-FACTORIAL PAX6 reporter transcription, RNA readout; actives raise or lower the signal
Method in brief: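 Fluorescent RT-PCR products separated by capillary electrophoresis report PAX6-linked promoter mRNA in HepG2 cells 24 h post-dose. Curves fitted bidirectionally, DMSO as negative control.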

[15] = ATG_PXRE_CIS: Attagene CIS-FACTORIAL HepG2 Assay for human Pregnane X Receptor Element (PXRE) (AID 2282957); conditions: HepG2 Attagene CIS-FACTORIAL PXRE reporter, mRNA; actives raise or lower the signal
Method in brief: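 Fluorescent capillary electrophoresis of amplified reporter cDNA gave the signal, collected 24 h after dosing HepG2 cells that held transfected cis-element reporter constructs.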

[16] = ATG_PPRE_CIS: Attagene CIS-FACTORIAL HepG2 Assay for human Peroxisome Proliferator-activated Response Element (PPRE) (AID 2282958); conditions: HepG2 PPRE cis-element reporter, Attagene transcription factor profiling; actives raise or lower the signal
Method in brief: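 HepG2, transient MRTU transfection (cis promoter elements, endogenous TFs). 24 h dosing. RNA → oligo(dT) RT → PCR → 6-FAM primer extension → HpaI digest → CE. Bidirectional fit vs DMSO.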

[17] = ATG_RORE_CIS: Attagene CIS-FACTORIAL HepG2 Assay for human RAR-related Orphan Receptor Element (RORE) (AID 2282959); conditions: HepG2 Attagene cis-factorial RORE reporter, mRNA; actives raise or lower the signal
Method in brief: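 Transient MRTU transfection of human HepG2 liver cells (FuGene 6); 24 h compound exposure; TriZol RNA, oligo(dT) RT, PCR, FAM labeling, HpaI cut, CE fragment analysis. DMSO = negative control/baseline.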

[18] = ATG_FoxO_CIS: Attagene CIS-FACTORIAL HepG2 Assay for human Forkhead box O (FoxO) (AID 2282943); conditions: HepG2 Attagene cis-reporter, FoxO element, mRNA; actives raise or lower the signal
Method in brief: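 HepG2 cells transiently transfected with cis-promoter-driven multiple reporter transcription units; 24 h after chemical dosing, reporter mRNA quantified by RT-PCR, fluorescent primer extension, HpaI digestion and capillary electrophoresis. Bidirectional fitting versus DMSO baseline.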

[19] = ATG_GRE_CIS: Attagene CIS-FACTORIAL HepG2 Assay for human Glucocorticoid Response Elements (GRE) (AID 2282947); conditions: HepG2 GRE cis-reporter, Attagene multiplex mRNA; actives raise or lower the signal
Method in brief: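 Cells (HepG2) bearing transfected cis-promoter reporter transcription units were treated with chemical for 24 hours. Reporter mRNA was measured via RT-PCR with capillary electrophoresis, and activity was fitted in both directions relative to DMSO.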

Measured: AC50

Hepatocyte nuclear factor 3-beta (Homo sapiens), sequence (Q9Y261 whole entry, looked up): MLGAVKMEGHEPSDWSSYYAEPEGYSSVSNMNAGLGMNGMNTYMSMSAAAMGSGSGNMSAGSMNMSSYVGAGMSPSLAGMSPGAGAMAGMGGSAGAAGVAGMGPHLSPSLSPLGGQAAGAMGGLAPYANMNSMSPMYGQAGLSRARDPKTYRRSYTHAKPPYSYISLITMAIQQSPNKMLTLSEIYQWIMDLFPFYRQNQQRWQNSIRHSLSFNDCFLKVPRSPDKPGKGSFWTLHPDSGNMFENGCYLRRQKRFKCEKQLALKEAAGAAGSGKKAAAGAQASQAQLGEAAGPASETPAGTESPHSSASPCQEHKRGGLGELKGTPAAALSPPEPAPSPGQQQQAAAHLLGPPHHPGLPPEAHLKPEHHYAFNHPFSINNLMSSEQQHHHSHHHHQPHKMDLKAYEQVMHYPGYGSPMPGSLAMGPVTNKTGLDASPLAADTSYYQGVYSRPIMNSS
Heat shock factor protein 1 (Homo sapiens), sequence (Q00613 whole entry, looked up, the tested form may be a part): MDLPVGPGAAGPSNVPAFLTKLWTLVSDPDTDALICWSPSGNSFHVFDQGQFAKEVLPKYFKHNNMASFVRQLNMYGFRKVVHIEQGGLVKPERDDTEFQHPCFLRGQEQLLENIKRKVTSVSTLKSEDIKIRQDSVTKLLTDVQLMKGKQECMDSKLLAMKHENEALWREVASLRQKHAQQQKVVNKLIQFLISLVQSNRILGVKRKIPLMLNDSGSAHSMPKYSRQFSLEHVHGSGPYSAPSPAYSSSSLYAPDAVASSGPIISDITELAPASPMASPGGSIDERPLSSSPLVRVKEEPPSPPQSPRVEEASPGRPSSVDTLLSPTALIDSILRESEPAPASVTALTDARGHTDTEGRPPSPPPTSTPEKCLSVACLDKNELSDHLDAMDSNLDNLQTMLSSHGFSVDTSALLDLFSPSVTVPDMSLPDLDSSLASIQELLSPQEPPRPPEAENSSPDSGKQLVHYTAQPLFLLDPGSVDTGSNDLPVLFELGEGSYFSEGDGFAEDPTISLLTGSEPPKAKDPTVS
Hepatocyte nuclear factor 6 (Homo sapiens), sequence (Q9UBC0 whole entry, looked up): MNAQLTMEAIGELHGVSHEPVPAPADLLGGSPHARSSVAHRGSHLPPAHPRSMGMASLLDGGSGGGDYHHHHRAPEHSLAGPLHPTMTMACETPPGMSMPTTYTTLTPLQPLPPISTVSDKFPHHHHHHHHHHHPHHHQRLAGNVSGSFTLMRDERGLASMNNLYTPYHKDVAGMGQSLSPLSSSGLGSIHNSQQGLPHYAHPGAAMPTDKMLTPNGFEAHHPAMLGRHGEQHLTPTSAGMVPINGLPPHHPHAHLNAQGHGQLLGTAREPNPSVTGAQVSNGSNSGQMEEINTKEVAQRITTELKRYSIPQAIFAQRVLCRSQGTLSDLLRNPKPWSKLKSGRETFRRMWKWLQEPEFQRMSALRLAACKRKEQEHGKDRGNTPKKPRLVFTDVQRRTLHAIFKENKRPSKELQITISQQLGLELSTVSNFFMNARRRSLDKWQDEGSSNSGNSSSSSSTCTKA
Bile acid receptor (Homo sapiens), sequence (Q96RI1 whole entry, looked up): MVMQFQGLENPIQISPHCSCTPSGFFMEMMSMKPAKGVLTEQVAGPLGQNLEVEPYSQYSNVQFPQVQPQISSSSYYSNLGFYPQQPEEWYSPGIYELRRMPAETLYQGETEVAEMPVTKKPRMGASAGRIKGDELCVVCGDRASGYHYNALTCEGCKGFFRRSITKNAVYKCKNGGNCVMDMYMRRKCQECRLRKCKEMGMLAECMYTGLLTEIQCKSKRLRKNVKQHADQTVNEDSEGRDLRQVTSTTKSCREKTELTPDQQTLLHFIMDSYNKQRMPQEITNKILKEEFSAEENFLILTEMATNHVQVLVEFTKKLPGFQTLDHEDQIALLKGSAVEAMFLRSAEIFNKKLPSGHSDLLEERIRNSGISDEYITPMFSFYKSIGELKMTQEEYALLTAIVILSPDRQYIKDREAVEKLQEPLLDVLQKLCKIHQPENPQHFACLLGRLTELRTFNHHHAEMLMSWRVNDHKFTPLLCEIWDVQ
Hypoxia-inducible factor 1-alpha (Homo sapiens), sequence (Q16665 whole entry, looked up, the tested form may be a part): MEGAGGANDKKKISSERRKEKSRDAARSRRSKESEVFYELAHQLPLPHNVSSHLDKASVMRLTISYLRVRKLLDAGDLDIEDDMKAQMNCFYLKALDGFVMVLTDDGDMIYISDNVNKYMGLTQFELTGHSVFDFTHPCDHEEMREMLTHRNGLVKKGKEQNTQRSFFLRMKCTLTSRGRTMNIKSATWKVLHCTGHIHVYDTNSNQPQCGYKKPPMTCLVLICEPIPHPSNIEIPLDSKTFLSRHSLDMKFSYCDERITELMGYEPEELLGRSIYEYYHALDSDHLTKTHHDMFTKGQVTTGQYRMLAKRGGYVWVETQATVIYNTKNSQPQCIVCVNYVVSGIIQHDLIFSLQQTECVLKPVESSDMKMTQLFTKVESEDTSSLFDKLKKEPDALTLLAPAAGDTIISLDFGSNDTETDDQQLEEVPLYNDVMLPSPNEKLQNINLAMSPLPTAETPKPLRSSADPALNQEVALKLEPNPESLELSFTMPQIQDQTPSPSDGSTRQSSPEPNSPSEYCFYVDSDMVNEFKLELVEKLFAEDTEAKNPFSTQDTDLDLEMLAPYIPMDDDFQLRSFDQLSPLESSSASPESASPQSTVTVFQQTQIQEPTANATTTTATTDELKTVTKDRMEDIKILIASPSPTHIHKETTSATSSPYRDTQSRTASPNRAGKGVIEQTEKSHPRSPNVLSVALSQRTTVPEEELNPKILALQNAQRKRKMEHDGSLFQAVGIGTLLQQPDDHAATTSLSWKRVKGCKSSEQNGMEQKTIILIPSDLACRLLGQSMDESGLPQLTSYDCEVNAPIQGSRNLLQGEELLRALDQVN
Paired box protein Pax-6 (Homo sapiens), sequence (P26367 whole entry, looked up): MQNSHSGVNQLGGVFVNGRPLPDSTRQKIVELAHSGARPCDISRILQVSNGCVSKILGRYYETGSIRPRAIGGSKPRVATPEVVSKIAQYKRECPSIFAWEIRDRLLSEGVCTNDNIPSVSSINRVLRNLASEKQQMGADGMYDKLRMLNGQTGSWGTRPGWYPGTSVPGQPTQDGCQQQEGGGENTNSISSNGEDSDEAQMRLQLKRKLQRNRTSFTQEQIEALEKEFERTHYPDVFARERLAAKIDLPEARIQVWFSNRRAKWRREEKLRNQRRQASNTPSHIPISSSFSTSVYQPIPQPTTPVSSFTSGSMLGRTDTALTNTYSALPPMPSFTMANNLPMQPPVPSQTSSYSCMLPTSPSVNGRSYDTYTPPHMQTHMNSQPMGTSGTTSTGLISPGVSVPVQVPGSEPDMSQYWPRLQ

O=C(O)C1(c2ccc3c(c2)OC[C@H](Cc2ccc(-c4ccccc4)cc2)[C@H]3O)CCCC1
active: [6] 2.83 µM | [12] 2.85 µM
not listed: [18] | [19]
inactive: all other assays above

O=[N+]([O-])c1ccccc1O
active: [15] 26.7 µM
inactive: [1] | [2] | [18] | [3] | [4] | [19] | [6] | [7] | [9] | [10] | [11] | [12] | [13] | [14] | [15] | [17]

C=CCOC(N)=O
not listed: [8] | [12] | [18]
inactive: all other assays above

Nc1ccc(N)cc1
active: [6] 100 µM | [9] 100 µM | [15] 33 µM
inactive: [1] | [2] | [18] | [3] | [4] | [6] | [7] | [8] | [9] | [10] | [12] | [13] | [14] | [15] | [17]

CC1(C)COP(Oc2ccccc2)OC1
not listed: [5] | [16]
inactive: all other assays above

CCC[CH2][Sn]([CH2]CCC)([CH2]CCC)[CH2]CCC
active: [5] 0.378 µM | [6] 11.1 µM | [11] 17.1 µM | [13] 2.9 µM | [14] 11.1 µM | [15] 18.3 µM
not listed: [16] | [18]
inactive: all other assays above

O=c1nc(O)n(Cl)c(=O)n1Cl
not listed: [5] | [13] | [16] | [17]
inactive: all other assays above

COc1nn(C(=O)NS(=O)(=O)c2ccccc2OC(F)(F)F)c(=O)n1C
not listed: [5] | [17]
inactive: all other assays above

From PubChem BioAssay (EPA / NIEHS)
